Active and inactive are the calls of the source.

The nature of experiment [1]: small molecules captured by biotinylated probe aFSTL3 – biochemical, small-molecule microarray, fluorescence 635/667, stem cell growth factor project, primary screen (AID 1064).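 Further: measures binding of the biotinylated anti-FSTL3 antibody to printed compounds.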 Conditions: higher = more signal.
Experiment [2] in a line: binders from COS7 lysate, DM2A8 probe, primary screen, torsin A project, cell lysate, small-molecule microarray, fluorescence 635/667 (AID 1065). Conditions: higher = more signal, COS7 lysate expressing mutant human TOR1A.
The nature of experiment [3]: small molecules captured by biotinylated probe aFGF2 – biochemical, small-molecule microarray, fluorescence 635/667, stem cell growth factor project, primary screen (AID 1067).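 Further: measures binding of biotinylated aFGF2 protein to printed compounds on slides; z-score merges feature fluorescence and signal-to-noise across triplicate slides.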 Conditions: higher = more signal.
Experiment [4] can be described thus: small molecules captured by biotinylated probe aFGF10 – biochemical, small-molecule microarray, fluorescence 635/667, stem cell growth factor project, primary screen (AID 1071).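 Further: score merges 667 nm spot intensity and signal to noise from triplicate slides.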 Conditions: higher = more signal.
Experiment [5] addresses Neurogenic locus notch homolog protein 2 (Homo sapiens) (UniProt Q04721). Kind of experiment: small molecules binding Notch2 protein – biochemical, small-molecule microarray, 635 nm fluorescence, stem cell growth factors, primary screen (AID 1073). Conditions: higher = more signal.
The target in experiment [6] is Pro-neuregulin-1, membrane-bound isoform (Homo sapiens) (UniProt Q02297). Kind of experiment: small molecules binding neuregulin-1 protein – biochemical, small-molecule microarray, fluorescence 635/667, psychiatric disease protein project, primary screen (AID 1075).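 Further: score combines 667 nm spot fluorescence with signal to noise.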 Conditions: NRG1 binding, 635 nm fluorescence, higher = more signal.
Chain of Pro-neuregulin-1, membrane-bound isoform (Homo sapiens) (Q02297 whole entry, looked up, the tested form may be a part, canonical isoform): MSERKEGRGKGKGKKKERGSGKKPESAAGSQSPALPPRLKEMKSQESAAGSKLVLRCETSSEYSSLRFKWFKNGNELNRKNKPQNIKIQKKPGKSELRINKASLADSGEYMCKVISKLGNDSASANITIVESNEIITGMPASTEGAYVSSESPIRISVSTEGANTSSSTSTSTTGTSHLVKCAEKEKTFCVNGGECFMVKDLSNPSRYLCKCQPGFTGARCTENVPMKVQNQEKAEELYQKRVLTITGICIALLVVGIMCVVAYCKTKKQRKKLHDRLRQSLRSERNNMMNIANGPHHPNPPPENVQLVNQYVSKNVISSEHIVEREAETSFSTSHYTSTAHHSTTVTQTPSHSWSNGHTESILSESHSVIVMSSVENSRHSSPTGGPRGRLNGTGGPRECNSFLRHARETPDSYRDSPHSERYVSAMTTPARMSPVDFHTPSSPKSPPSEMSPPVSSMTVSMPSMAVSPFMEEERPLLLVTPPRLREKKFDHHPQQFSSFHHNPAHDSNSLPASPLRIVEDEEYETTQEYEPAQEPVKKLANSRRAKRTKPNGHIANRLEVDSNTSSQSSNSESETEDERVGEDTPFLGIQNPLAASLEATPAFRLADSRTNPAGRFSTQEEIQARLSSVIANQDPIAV
Experiment [7] concerns Neuregulin-1 EGF-like domain. Kind of experiment: small molecules binding NRG1 EGF domain – biochemical, small-molecule microarray, 635 nm fluorescence, primary screen (AID 1081).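 Further: binding of the protein to compounds printed on small-molecule microarray slides.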 Conditions: higher = more signal.
Experiment [8] can be described thus: FRG1 expression reporter modulators in myotubes – cell-based, C2C12 myotubes, firefly/Renilla luciferase, luminescence, FRG1 inhibition for FSHD, primary screen (AID 1084). Conditions: FRG1 promoter luciferase, higher = more signal, called active from +8 up or from −8 down.
Experiment [9] is described as follows: small molecules captured by biotinylated probe aFST – biochemical, small-molecule microarray, fluorescence 635/667, stem cell growth factor project, primary screen (AID 1086).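 Further: score merges 667 nm fluorescence with signal-to-noise of each printed compound spot.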 Conditions: higher = more signal.
The nature of experiment [10]: binders of probe aHhip on microarray, primary screen, stem cell growth factor project, biochemical, small-molecule microarray, fluorescence 635/667 (AID 1087).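 Further: score merges spot fluorescence at 667nm with spot signal to noise ratio.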 Conditions: higher = more signal.
For experiment [11], the system named is PRMT1 (protein arginine N-methyltransferase 1). The experiment can be described thus: small molecules binding arginine methyltransferase PRMT1 – biochemical, small-molecule microarray, 635 nm fluorescence, primary screen (AID 1088).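 Further: binding of Prmt1 protein to compounds spotted on small-molecule microarray slides.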 Conditions: higher = more signal.
A short description of experiment [12]: growth effects on S. cerevisiae YJM789 – YJM789 clinical isolate, OD600, 24 h, basal, primary screen (AID 1089).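 Further: growth of clinical yeast isolate S. cerevisiae YJM 789 seeded 1000 cells per well; test concentration not given here.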 Conditions: higher = more signal, called active from +8 up or from −8 down.
The nature of experiment [13]: S. pombe growth modifiers, basal conditions – strain 972, OD600, 24 h, no modulator, primary screen (AID 1090).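 Further: basal condition with compound alone and no growth modifier present; test concentration not given here.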 Conditions: S. pombe 972 growth, higher = more signal, called active from +8 up or from −8 down.
A short description of experiment [14]: budding yeast growth modifiers under rapamycin – strain BY4716, OD600, 96 h, primary screen (AID 1091). Further: test concentration not given here. Conditions: S. cerevisiae BY4716 + rapamycin, higher = more signal, called active from +8 up or from −8 down.
Experiment [15] has as its target Torsin-1A-interacting protein 2 (Homo sapiens) (UniProt Q8NFQ8). Kind of experiment: small molecules binding lysate-expressed LULL1 – cell lysate, human LULL1 lysate, 635/667 nm fluorescence, primary screen (AID 1092).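 Further: probe is lysate of COS7 cells overexpressing human LULL1; score merges per-feature 667 nm fluorescence with signal-to-noise.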 Conditions: small-molecule microarray, hLULL1 lysate binding, 635 nm fluorescence; higher = more signal.
The nature of experiment [16]: optical density change of DRC41 E. coli – strain DRC41, OD650, 24 h, E. coli filamentation project, primary screen (AID 1093).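 Further: MC1000 strain lacking acrAB efflux and sulA so SOS filamentation is blocked; test concentration not given here.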 Conditions: E. coli DRC41 growth, higher = more signal, called active from +8 up or from −8 down.
Experiment [17] in a line: probe aLefty2 binding to arrayed compounds – biochemical, biotinylated probe, 635/667 nm fluorescence, primary screen (AID 1094).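 Further: score merges spot fluorescence near 667 nm with spot signal-to-noise ratio.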 Conditions: small-molecule microarray, higher = more signal.
Experiment [18] has as its system Noggin (protein binding on small-molecule microarray). The experiment can be described thus: small molecules binding Noggin protein – biochemical, 635/667 nm fluorescence, primary screen (AID 1095).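 Further: score merges 667 nm feature fluorescence with signal to noise over triplicate slides.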 Conditions: 635 nm fluorescence, higher = more signal.
In experiment [19] the target is Neurogenic locus notch homolog protein 3 (Homo sapiens) (UniProt Q9UM47). Kind of experiment: small molecules binding NOTCH3 protein – biochemical, 635/667 nm fluorescence, primary screen (AID 1096). Conditions: small-molecule microarray, 635 nm fluorescence, higher = more signal.
The nature of experiment [20]: probe aEGFR binding to arrayed compounds – biochemical, biotinylated probe, 635/667 nm fluorescence, primary screen (AID 1097).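 Further: probe is a biotinylated anti-EGFR antibody binding compounds printed on slides; score combines fluorescence near 667 nm and signal to noise of each spot.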 Conditions: small-molecule microarray, higher = more signal.

Chain of Neurogenic locus notch homolog protein 2 (Homo sapiens) (Q04721 whole entry, looked up, canonical isoform): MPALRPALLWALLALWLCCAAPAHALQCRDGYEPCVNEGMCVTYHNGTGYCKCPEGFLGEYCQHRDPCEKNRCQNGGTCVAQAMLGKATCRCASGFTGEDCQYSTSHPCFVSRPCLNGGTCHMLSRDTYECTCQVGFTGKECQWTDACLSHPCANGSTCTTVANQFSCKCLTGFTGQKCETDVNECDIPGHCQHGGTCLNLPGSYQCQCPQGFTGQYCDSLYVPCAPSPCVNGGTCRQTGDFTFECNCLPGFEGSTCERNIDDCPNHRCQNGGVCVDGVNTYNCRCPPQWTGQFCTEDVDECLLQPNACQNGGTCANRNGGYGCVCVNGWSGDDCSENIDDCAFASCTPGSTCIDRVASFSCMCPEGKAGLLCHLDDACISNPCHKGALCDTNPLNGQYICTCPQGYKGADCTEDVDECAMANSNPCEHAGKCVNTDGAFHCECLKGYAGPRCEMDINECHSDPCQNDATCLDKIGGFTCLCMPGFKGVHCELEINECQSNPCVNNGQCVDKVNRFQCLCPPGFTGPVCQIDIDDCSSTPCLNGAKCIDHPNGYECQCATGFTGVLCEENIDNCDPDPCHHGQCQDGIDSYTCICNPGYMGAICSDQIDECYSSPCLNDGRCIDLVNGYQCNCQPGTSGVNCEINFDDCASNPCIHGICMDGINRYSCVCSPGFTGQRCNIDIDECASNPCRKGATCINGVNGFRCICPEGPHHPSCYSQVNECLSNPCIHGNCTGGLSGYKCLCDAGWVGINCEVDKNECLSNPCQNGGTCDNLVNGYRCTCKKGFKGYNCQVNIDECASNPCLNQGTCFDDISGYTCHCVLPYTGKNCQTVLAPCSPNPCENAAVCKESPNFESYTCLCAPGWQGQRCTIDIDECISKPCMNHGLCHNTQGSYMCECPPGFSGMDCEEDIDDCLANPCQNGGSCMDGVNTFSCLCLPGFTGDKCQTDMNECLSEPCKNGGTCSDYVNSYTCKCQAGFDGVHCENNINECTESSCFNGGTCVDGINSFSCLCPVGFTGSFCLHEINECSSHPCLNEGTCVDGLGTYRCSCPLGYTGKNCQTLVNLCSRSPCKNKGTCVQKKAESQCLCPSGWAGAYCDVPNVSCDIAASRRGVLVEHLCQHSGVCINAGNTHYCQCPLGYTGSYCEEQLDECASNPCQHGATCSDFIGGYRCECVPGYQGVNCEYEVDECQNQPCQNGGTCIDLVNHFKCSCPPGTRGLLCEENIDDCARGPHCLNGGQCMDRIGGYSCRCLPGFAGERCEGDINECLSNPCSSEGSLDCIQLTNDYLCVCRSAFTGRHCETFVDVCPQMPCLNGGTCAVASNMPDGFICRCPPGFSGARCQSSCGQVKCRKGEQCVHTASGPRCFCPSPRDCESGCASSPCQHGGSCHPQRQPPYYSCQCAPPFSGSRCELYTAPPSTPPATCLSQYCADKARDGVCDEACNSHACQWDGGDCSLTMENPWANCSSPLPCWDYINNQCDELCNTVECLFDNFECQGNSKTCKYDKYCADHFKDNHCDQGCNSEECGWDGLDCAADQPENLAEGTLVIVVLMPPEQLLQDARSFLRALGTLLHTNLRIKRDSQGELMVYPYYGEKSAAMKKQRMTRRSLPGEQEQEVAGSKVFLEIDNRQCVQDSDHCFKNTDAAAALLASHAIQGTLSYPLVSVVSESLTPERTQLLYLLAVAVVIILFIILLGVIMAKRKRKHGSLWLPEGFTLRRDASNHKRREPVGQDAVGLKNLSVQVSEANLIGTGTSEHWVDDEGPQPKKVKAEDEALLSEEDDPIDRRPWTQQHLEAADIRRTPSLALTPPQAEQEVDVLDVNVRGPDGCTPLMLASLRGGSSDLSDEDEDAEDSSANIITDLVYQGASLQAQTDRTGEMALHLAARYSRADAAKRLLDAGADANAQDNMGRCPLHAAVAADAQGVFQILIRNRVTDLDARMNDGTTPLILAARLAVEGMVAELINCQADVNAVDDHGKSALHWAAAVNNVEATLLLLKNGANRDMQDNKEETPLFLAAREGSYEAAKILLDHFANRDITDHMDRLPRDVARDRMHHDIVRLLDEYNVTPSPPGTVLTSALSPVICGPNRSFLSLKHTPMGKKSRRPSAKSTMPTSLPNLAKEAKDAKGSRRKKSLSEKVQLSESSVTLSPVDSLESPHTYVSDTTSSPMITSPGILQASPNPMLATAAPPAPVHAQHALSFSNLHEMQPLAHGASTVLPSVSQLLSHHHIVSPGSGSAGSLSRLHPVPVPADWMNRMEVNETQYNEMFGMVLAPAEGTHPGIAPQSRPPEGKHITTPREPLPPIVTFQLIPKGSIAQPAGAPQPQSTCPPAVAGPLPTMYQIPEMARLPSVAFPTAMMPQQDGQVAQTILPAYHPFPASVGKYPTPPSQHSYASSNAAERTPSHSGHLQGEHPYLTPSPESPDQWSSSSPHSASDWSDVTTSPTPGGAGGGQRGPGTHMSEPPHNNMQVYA
Chain of Torsin-1A-interacting protein 2 (Homo sapiens) (Q8NFQ8 whole entry, looked up): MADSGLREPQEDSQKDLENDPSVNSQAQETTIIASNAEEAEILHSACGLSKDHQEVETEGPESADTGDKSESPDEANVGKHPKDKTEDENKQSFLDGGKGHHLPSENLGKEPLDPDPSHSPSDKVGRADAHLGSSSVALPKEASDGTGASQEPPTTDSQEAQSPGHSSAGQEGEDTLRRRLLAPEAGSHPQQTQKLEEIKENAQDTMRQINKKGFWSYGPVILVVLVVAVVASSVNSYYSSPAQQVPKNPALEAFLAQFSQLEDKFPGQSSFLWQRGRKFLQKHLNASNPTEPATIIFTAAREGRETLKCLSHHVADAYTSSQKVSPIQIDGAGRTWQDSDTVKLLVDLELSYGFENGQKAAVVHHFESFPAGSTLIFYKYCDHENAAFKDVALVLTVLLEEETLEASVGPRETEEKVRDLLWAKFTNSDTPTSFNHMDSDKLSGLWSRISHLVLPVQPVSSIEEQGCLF

Regarding `C[C@@H]1ON(c2ccc(C(=O)OC(C)(C)C)cc2)[C@H](c2ccc(O)cc2)[C@H]1C(=O)N1C(=O)OC[C@H]1Cc1ccccc1`, the composite z-score in experiment [1] was -0.521; in [2] it was 0.707; in experiment [3] it was -0.109; in experiment [4], 0.8; in [5], 1.37; in experiment [6] it was 0.803. In addition, the composite z-score in [7] was 1.05; in experiment [9], 0.236; in experiment [10], -0.0645; in experiment [11] it was 1.56; in experiment [15], 1.24; in experiment [17] it was -0.146. Also, the composite z-score in experiment [18] was 0.525; in [19], 1.12; in experiment [20], -0.0333. In addition, the z-score in experiment [8] is 0.0087 (inactive); in experiment [12], 0.465 (inactive); in experiment [13] it was -0.29 (inactive); in [14], 1.84 (inactive); in [16] it was -0.63 (inactive).
With `COc1ccc([Si](C)(C)[C@@H]2[C@@H](CC(=O)N(CCO)Cc3ccccc3)O[C@]3(C(=O)N(Cc4cccc(N5C(=O)c6cccc7cccc5c67)c4)c4ccccc43)[C@H]2C)cc1`, the composite z-score in [1] was -0.143; in experiment [2] it was 0.167; in [3], -0.105; in experiment [4] it was 0.409; in experiment [5] it was -0.127; in [6], 0.442. Further, the composite z-score was 0.763 in [7]; 0.116 in [9]; -0.0193 in experiment [10]; 0.737 in experiment [11]; 0.36 in experiment [15]; -0.259 in [17]. In addition, the composite z-score in experiment [18] was 1.33; in [19], 0.455; in experiment [20], -0.115. Also, the z-score in [8] is -1.05 (inactive); in experiment [12] it was 0.121 (inactive); in [13], -0.534 (inactive); in experiment [14], 2.09 (inactive); in experiment [16], 2.11 (inactive).
Turning to `O=C1O[C@H](c2ccccc2)[C@H](c2ccccc2)N2[C@H]1[C@@H](C(=O)Nc1nc3ccccc3s1)[C@]1(C(=O)Nc3ccc(C#CCCO)cc31)[C@H]2c1ccc(O)cc1`, the composite z-score was -0.309 in experiment [1]; 0.931 in experiment [2]; -0.0074 in experiment [3]; 1.01 in experiment [4]; 0.947 in [5]; 1.2 in [6]. Besides, the composite z-score in experiment [7] was 1.27; in [9], 0.652; in experiment [10], -0.0581; in experiment [11], 1.55; in experiment [15] it was 2.39; in [17], 0.0769. Also, the composite z-score worked out at 0.744 in experiment [18], 1.13 in [19] and 0.346 in [20]. Also, the z-score in experiment [8] was 0.912 (inactive); in experiment [12] it was 0.758 (inactive); in experiment [13], 0.936 (inactive); in experiment [14], 1.14 (inactive); in experiment [16], -0.672 (inactive).
Take `CCOc1cc(C(O)C2C=CC3C(=O)N(C)C(=O)C3N2Nc2ccccc2)ccc1O` (stereo not given): the composite z-score was -0.329 in [1]; 0.101 in experiment [2]; 0.0827 in experiment [3]; 0.305 in experiment [4]; 1.46 in [5]; 1.78 in [6]. The composite z-score came to 1.49 in experiment [7]; 0.472 in experiment [9]; 0.24 in [10]; 1.13 in [11]; 1.84 in experiment [15]; 0.0258 in [17]. In addition, the composite z-score in experiment [18] is -0.386; in experiment [19], 0.679; in [20] it was 0.0439. The z-score in experiment [8] is 0.55 (inactive); in experiment [12], 0.921 (inactive); in experiment [13] it was 1.23 (inactive); in [14], 1.97 (inactive); in experiment [16], -0.0866 (inactive).
On to `COc1ccc([Si](C)(C)[C@H]2[C@H](CCO)O[C@@]3(C(=O)N(Cc4cccc(N5C(=O)COc6ccccc65)c4)c4ccccc43)[C@@H]2C)cc1`, for which the composite z-score in experiment [1] was 0.295; in experiment [2], 0.15; in experiment [3] it was -0.0877; in [4] it was 0.126; in experiment [5], -0.298; in experiment [6], 0.727. The composite z-score in experiment [7] is 0.828; in experiment [9], -0.203; in [10], -0.333; in experiment [11], 0.911; in experiment [15], 0.795; in [17], -0.0021. Moreover, the results for the composite z-score in experiment [18], in experiment [19] and in experiment [20] were 0.164, 0.14 and -0.148, respectively. In addition, the z-score is -2.07 (inactive) in [8]; 1.5 (inactive) in [12]; -0.845 (inactive) in [13]; 16.8 (active) in [14]; 1.98 (inactive) in experiment [16].
